In assay [1] the target is guinea pig Serotonin, 5-Hydroxytryptamine Receptor 4 (5HT4), HTR4 (gene 100135548) (UniProt O70528). Briefly: NVS_GPCR_g5HT4: NovaScreen (NVS) G Protein-Coupled Receptor Assay for guinea pig Serotonin, 5-Hydroxytryptamine Receptor 4 (5HT4) (AID 2283294). Summed up: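 Guinea pig striatal membranes; radioligand competitive displacement, filtration and scintillation counting after 1 h. Primary screen in duplicate at 25 uM; actives then tested in concentration series; loss of binding signal fitted relative to DMSO.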

Assay [2] concerns the target rat Serotonin, 5-Hydroxytryptamine Receptor (5HT), Non-Selective Binding, Htr1a (gene 24473) (UniProt P19327). Briefly: NVS_GPCR_r5HT_NonSelective: NovaScreen (NVS) G Protein-Coupled Receptor Assay for rat Serotonin, 5-Hydroxytryptamine Receptor (5HT), Non-Selective Binding (AID 2283295). Put shortly: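 Radioligand displacement on rat cortical membranes, 1 h incubation, filter-based scintillation counting. Primary duplicates at 25 uM, actives retested in concentration series; loss of signal fitted against DMSO as baseline.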

Assay [3] concerns the target rat Adrenergic, Alpha 1A Receptor (Adra1A), Adra1a (gene 29412) (UniProt P43140). Kind of assay: NVS_GPCR_rAdra1A: NovaScreen (NVS) G Protein-Coupled Receptor Assay for rat Adrenergic, Alpha 1A Receptor (Adra1A) (AID 2283296). Put shortly:
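Rat cortical membranes pretreated with chlorethyl clonidine; competitive radioligand displacement, 1 h. Filter-based scintillation counting. Primary screen in duplicate at 25 uM, actives followed in concentration series.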

Assay [4] concerns rat Adrenergic, Alpha 1B Receptor (Adra1B), gene 24173. Briefly: NVS_GPCR_rAdra1B: NovaScreen (NVS) G Protein-Coupled Receptor Assay for rat Adrenergic, Alpha 1B Receptor (Adra1B) (AID 2283297). Summed up:
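Rat liver membranes, radioligand displacement with filter-based scintillation detection, 1 h incubation. Primary screen in duplicate at 25 uM; actives retested in concentration series; activity relative to DMSO.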

For assay [5], the target named is rat Adrenergic Receptor, Alpha 2 (Adra2), Non-selective Binding, Adra2a (gene 25083) (UniProt P22909). Briefly: NVS_GPCR_rAdra2_NonSelective: NovaScreen (NVS) G Protein-Coupled Receptor Assay for rat Adrenergic Receptor, Alpha 2 (Adra2), Non-selective Binding (AID 2283299). Put shortly: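 Rat cortical membranes, radioligand competitive displacement read by filter-based scintillation counting 1.25 hours after dosing. Primary screen in duplicate at 25 uM; actives followed up in concentration series.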

The next assay deals with Adra2b (gene 24174) (UniProt P19328). Kind of assay: NVS_GPCR_rmAdra2B: NovaScreen (NVS) G Protein-Coupled Receptor Assay for hybird cells Adrenergic, Alpha 2B Receptor (Adra2B) (AID 2283306). Put shortly: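 Radioligand filter-binding assay on membrane proteins from neuroglioma/blastoma hybrid cells (rodent), 1 h after dosing; scintillation counting, loss of signal vs DMSO. Primary screen in duplicate at 25 uM, actives then run in concentration series.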

Assay [6] addresses rat Neurokinin-3 Receptor (NK3), Tacr3 (gene 24808) (UniProt P16177). Briefly: NVS_GPCR_rNK3: NovaScreen (NVS) G Protein-Coupled Receptor Assay for rat Neurokinin-3 Receptor (NK3) (AID 2283310). Summed up:
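Rat cortical membranes; radioligand binding with filtration and scintillation counting, 2 h after dosing. Primary screen in duplicate at 25 uM, then concentration-response up to 50 uM; loss of binding signal relative to DMSO.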

Assay [7] has as its target rat Opioid Receptor, Non-selective Sodium (Na+) Binding, Oprm1 (gene 25601) (UniProt P33535). Briefly: NVS_GPCR_rOpiate_NonSelectiveNa: NovaScreen (NVS) G Protein-Coupled Receptor Assay for rat Opioid Receptor, Non-selective Sodium (Na+) Binding (AID 2283311). Summed up:
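Rat forebrain membranes, radioligand displacement with filter scintillation counting, 1.5 h incubation. Screened in duplicate at 25 µM; hits then run in concentration-response up to 50 µM; loss of binding fitted versus DMSO.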

For assay [8], the target named is rat Somatostatin Receptor (SST), Sstr1 (gene 25033) (UniProt P28646). Kind of assay: NVS_GPCR_rSST: NovaScreen (NVS) G Protein-Coupled Receptor Assay for rat Somatostatin Receptor (SST) (AID 2283314). Put shortly: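 Rat forebrain membranes; radioligand displacement read by filter-based scintillation counting 1 h after dosing. Primary screen in duplicate at 25 uM. Actives (e.g., 30% inhibition) were rerun as concentration-response to 50 uM max and fitted against DMSO.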

Assay [9] has as its target rat Vasopressin 1 Receptor (V1), Avpr1a (gene 25107) (UniProt P30560). Briefly: NVS_GPCR_rV1: NovaScreen (NVS) G Protein-Coupled Receptor Assay for rat Vasopressin 1 Receptor (V1) (AID 2283316). Summed up:
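Radioligand binding on rat liver membranes, 1.5 h incubation, filter-based scintillation counting. Single 25 uM screen in duplicate; chemicals meeting threshold (e.g. 30% inhibition) run in concentration-response up to 50 uM.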

Assay [10] addresses rat Opioid Receptor, Non-selective Binding, Oprm1 (gene 25601) (UniProt P33535). Kind of assay: NVS_GPCR_rOpiate_NonSelective: NovaScreen (NVS) G Protein-Coupled Receptor Assay for rat Opioid Receptor, Non-selective Binding (AID 2283318). Put shortly:
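Rat forebrain membranes, cell-free radioligand binding with filter-based scintillation counting, read 1.5 h after dosing. Primary screen in duplicate at 25 uM; actives retested in concentration series. Loss of signal versus DMSO baseline scored.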

For another assay, the system named is NCBI gene 24521. Briefly: NVS_IC_rKATPCh: NovaScreen (NVS) Ion Channel Assay for rat Potassium Channel, ATP-Sensitive (KATPCh) (AID 2283319). Put shortly:
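Rat cortical membranes; radioligand binding at ATP-sensitive K channel site, filter-based scintillation counting 2 h after dosing. Single-point duplicate screen at 25 uM, hits rerun in concentration-response up to 50 uM; loss of signal versus DMSO.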

In assay [11] the target is rat Neurokinin-1 Receptor (NK1), Tacr1 (gene 24807) (UniProt P14600). Kind of assay: NVS_GPCR_rNK1: NovaScreen (NVS) G Protein-Coupled Receptor Assay for rat Neurokinin-1 Receptor (NK1) (AID 2283309). Summed up: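 Rat submaxillary gland membranes; radioligand displacement read by filter-based scintillation counting after 1 h. Primary screen in duplicate at 25 uM; actives retested in concentration series; loss of binding fitted versus DMSO.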

A short description of assay [12]: NVS_IC_rCaDHPRCh_L: NovaScreen (NVS) Ion Channel Assay for rat Calcium Channel, Type L, Dihydropyridine Site (CaDHPRCh_L) (AID 2283320). Summed up: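 Radioligand binding to dihydropyridine site on rat cortical membranes, filter-based scintillation counting, 1 h after dosing. Screened in duplicate at 25 uM; actives rerun in concentration-response up to 50 uM. Loss of signal versus DMSO baseline.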

Assay [13] deals with rat Histamine Receptor (H3), Hrh3 (gene 85268) (UniProt Q9QYN8). Briefly: NVS_GPCR_rH3: NovaScreen (NVS) G Protein-Coupled Receptor Assay for rat Histamine Receptor (H3) (AID 2283303). Put shortly: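 Rat forebrain membranes incubated 1 h with compound; radioligand displacement measured by filter-based scintillation counting. Single-concentration duplicates at 25 µM, then concentration-response up to 50 µM, relative to DMSO.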

Assay [14] addresses rat Adrenergic Receptor, Beta (Adrb), Non-selective Binding, Adrb1 (gene 24925) (UniProt P18090). Kind of assay: NVS_GPCR_rAdrb_NonSelective: NovaScreen (NVS) G Protein-Coupled Receptor Assay for rat Adrenergic Receptor, Beta (Adrb), Non-selective Binding (AID 2283298). Summed up:
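Non-selective beta-adrenergic radioligand binding in rat cortical membranes, 1 h incubation, filter-based scintillation read-out. Primary screen 25 uM in duplicate; hits retested in concentration-response up to 50 uM, DMSO baseline.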

In assay [15] the target is guinea pig Bradykinin Receptor B2 (BK2), BDKRB2 (gene 100135486) (UniProt O70526). Kind of assay: NVS_GPCR_gBK2: NovaScreen (NVS) G Protein-Coupled Receptor Assay for guinea pig Bradykinin Receptor B2 (BK2) (AID 2283292). Put shortly:
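Radioligand displacement on guinea pig ileum membranes for 1 h, read by filter-based scintillation counting; loss of signal relative to DMSO. Compounds were screened in duplicate at 25 uM, and those passing the threshold were retested in concentration-response up to 50 uM.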

Assay [16] has as its target rat Neonicotinoid receptor (NNR), Chrna7 (gene 25302) (UniProt Q05941). Kind of assay: NVS_LGIC_rNNR_BungSens: NovaScreen (NVS) Ligand-Gated Ion Channel Assay for rat Neonicotinoid receptor (NNR) (AID 2283315). Summed up:
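Radioligand displacement binding on rat cortical membranes, 2.5 h incubation, filtration and scintillation counting. Loss of specific binding fitted relative to DMSO.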

Assay [17] concerns the target rat Gamma-Aminobutyric Acid Type B Receptor (GABBR), Gabbr1 (gene 81657) (UniProt Q9Z0U4). Kind of assay: NVS_GPCR_rGABBR: NovaScreen (NVS) G Protein-Coupled Receptor Assay for rat Gamma-Aminobutyric Acid Type B Receptor (GABBR) (AID 2283301). Summed up:
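Radioligand displacement on rat cortical membranes, 1 h, filter-based scintillation counting. Primary screen at 25 uM in duplicate; compounds passing threshold re-tested in concentration-response up to 50 uM; loss of binding fitted against DMSO.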

Inconclusive results are not listed. The source made the active and inactive calls. Rule for the calls: active = hit-call score of the fitted dose curve at least 0.9, where 1 is the maximum; inconclusive = response in the unintended direction; inactive = score below 0.9.

Sequence of rat Adrenergic Receptor, Beta (Adrb), Non-selective Binding, Adrb1 (gene 24925) (P18090 whole entry, looked up): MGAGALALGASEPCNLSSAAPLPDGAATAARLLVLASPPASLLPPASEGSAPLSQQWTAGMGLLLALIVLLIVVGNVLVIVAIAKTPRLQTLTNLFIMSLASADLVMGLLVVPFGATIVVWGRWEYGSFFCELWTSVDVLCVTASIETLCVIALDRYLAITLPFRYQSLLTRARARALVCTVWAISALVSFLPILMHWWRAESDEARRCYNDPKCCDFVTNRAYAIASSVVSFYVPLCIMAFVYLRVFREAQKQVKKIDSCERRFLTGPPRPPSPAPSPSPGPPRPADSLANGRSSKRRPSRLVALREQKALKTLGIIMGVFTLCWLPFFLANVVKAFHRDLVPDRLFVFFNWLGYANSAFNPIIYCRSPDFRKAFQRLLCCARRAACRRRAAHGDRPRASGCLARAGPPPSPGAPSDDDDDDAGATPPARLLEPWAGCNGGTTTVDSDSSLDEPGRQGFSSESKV
Sequence of rat Neurokinin-3 Receptor (NK3), Tacr3 (gene 24808) (P16177 whole entry, looked up): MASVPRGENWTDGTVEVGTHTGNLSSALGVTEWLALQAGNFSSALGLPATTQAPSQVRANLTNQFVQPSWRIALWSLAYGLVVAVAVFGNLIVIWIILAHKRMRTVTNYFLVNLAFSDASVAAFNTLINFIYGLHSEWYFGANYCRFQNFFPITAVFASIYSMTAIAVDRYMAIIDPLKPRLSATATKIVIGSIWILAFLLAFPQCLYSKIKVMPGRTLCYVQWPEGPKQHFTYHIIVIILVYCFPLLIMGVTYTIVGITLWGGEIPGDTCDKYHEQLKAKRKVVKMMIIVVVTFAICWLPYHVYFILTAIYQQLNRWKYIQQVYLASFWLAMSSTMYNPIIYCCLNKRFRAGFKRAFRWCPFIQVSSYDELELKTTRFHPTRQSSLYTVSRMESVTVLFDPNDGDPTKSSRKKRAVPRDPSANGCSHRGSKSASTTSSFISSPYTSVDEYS
Sequence of Adra2b (gene 24174) (P19328 whole entry, looked up): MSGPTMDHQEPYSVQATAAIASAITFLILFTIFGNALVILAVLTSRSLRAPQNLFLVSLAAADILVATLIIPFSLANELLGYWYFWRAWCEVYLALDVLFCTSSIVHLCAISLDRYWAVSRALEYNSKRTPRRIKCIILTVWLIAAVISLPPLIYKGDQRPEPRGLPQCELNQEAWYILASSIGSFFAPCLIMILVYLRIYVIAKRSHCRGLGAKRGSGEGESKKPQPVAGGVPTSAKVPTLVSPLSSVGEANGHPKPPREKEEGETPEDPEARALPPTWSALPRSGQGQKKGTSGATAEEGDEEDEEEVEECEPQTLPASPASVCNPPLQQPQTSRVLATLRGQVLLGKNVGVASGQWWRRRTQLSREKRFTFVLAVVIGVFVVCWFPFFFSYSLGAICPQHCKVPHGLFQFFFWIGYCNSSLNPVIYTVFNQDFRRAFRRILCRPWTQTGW
Sequence of rat Adrenergic Receptor, Alpha 2 (Adra2), Non-selective Binding, Adra2a (gene 25083) (P22909 whole entry, looked up): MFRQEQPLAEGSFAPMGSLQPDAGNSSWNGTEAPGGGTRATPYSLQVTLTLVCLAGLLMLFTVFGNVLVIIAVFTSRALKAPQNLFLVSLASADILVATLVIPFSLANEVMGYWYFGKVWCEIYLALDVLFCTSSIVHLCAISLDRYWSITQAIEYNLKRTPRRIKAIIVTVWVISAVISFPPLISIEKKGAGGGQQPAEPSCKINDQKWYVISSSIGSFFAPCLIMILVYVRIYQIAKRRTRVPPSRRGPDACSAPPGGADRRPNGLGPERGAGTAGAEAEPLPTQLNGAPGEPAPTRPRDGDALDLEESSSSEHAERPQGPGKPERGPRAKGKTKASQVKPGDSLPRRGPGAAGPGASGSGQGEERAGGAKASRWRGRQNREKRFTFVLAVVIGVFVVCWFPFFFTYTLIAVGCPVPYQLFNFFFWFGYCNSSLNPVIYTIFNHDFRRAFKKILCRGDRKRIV
Sequence of guinea pig Serotonin, 5-Hydroxytryptamine Receptor 4 (5HT4), HTR4 (gene 100135548) (O70528 whole entry, looked up): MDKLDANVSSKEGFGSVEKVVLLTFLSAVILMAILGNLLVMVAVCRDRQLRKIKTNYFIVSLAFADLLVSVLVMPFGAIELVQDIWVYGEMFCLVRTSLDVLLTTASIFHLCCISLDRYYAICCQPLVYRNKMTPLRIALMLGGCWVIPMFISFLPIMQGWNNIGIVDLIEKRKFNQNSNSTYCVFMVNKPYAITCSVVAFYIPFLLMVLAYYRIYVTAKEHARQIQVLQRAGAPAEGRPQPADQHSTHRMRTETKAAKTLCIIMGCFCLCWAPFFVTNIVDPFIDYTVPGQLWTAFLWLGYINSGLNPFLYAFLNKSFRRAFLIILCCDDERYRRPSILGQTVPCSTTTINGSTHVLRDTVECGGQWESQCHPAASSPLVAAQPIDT
Sequence of rat Neurokinin-1 Receptor (NK1), Tacr1 (gene 24807) (P14600 whole entry, looked up): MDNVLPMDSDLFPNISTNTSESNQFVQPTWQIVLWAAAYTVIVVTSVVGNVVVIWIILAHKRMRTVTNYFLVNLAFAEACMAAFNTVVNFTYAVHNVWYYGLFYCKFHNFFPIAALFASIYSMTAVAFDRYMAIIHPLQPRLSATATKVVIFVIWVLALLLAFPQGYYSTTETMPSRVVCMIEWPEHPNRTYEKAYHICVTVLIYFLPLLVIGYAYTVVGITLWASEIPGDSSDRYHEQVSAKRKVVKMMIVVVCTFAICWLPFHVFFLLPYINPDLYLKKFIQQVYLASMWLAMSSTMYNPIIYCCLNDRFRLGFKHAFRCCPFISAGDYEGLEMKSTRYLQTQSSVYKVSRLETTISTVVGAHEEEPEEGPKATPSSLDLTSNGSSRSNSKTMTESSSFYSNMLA
Sequence of rat Opioid Receptor, Non-selective Sodium (Na+) Binding, Oprm1 (gene 25601) (P33535 whole entry, looked up): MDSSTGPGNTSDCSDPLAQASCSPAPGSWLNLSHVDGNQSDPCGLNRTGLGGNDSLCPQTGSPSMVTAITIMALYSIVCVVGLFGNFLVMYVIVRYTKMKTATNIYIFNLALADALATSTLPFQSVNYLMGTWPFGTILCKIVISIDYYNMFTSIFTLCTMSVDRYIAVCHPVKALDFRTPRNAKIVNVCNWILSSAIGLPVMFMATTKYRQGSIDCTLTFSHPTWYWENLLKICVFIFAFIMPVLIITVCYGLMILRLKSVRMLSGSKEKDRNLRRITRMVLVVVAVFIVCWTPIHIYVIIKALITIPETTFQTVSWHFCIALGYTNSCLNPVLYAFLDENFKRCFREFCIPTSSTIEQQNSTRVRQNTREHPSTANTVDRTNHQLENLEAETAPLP
Sequence of rat Opioid Receptor, Non-selective Binding, Oprm1 (gene 25601) (P33535 whole entry, looked up): as above
Sequence of rat Adrenergic, Alpha 1A Receptor (Adra1A), Adra1a (gene 29412) (P43140 whole entry, looked up): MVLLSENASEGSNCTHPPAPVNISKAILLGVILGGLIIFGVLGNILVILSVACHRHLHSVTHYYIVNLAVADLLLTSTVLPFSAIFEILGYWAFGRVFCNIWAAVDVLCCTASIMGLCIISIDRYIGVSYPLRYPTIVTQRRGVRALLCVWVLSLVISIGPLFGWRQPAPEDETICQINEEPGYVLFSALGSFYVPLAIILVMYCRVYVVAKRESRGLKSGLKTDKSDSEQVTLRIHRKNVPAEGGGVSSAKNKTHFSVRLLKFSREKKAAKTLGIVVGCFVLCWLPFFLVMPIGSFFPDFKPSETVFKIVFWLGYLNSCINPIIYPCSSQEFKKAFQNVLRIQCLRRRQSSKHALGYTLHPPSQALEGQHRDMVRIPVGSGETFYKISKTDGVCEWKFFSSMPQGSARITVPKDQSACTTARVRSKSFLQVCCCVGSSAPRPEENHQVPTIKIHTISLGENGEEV
Sequence of rat Serotonin, 5-Hydroxytryptamine Receptor (5HT), Non-Selective Binding, Htr1a (gene 24473) (P19327 whole entry, looked up): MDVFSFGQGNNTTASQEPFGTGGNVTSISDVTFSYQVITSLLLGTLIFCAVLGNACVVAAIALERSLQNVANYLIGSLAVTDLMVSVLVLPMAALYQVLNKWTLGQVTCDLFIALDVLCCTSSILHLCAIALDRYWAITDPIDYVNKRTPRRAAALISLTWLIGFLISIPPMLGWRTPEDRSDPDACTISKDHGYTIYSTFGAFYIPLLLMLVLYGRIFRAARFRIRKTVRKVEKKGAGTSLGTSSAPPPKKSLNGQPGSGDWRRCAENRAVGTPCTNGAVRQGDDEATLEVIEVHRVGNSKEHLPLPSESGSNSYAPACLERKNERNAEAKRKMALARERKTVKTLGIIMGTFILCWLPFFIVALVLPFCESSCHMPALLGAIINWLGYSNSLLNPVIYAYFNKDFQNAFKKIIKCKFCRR
Sequence of rat Somatostatin Receptor (SST), Sstr1 (gene 25033) (P28646 whole entry, looked up): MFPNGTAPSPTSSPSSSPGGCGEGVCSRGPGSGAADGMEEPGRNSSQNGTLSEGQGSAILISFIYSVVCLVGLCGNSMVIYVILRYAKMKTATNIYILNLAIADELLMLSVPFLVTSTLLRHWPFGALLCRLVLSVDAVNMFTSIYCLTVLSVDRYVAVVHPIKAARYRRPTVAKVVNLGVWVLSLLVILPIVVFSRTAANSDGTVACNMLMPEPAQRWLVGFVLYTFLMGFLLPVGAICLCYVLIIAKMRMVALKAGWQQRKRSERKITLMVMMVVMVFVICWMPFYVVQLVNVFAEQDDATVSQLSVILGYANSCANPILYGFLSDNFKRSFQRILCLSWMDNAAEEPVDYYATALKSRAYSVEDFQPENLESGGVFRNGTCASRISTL

As to `COc1ccc(OC(F)(F)F)cc1CN[C@H]1CCCN[C@H]1c1ccccc1`, the concentration at half-maximal activity (AC50) (as a rule, the concentration at which the activity in the assay is half-maximal) in assay [1] is 12.2 µM (active); in assay [2], 12.1 µM (active); in [3], 25 µM (active); in assay [4] it was 14.8 µM (active); in [5] it was 13.1 µM (active); with Adra2b (gene 24174), 9.2 µM (active). The AC50 is 12.5 µM (active) in assay [6], 8.11 µM (active) in [8] and 25 µM (active) in assay [10]. For the same compound, the result (in assay [7]; in assay [9]; in the assay with NCBI gene 24521) was inactive.

Take `CN(C)C(=O)NC1(c2ccccc2)CCN(CC[C@@]2(c3ccc(F)c(F)c3)CN(C(=O)c3ccccc3)CCO2)CC1`: the concentration at half-maximal activity (AC50) is 5.72 µM (active) in [2]; 8.08 µM (active) in assay [3]; 3.23 µM (active) in assay [7]; 2.1 µM (active) in assay [10]; 3.38 µM (active) in [12]. Besides, the compound was classed as inactive in [11] and in [6].

For the compound `Cc1ccc(C(C)(C)C)c(O)c1`, in assay [3], the compound was classed as inactive.

With `CN(C)CCCN(C)CCCN(C)C`, the result in assay [1] and in assay [4] was inactive. In assay [13], the half-maximal activity concentration (AC50) was 25 µM (active).

`O=C(N[C@@H](c1ccccc1)[C@@H]1CCCCN1)c1cccc(C(F)(F)F)c1Cl`: the AC50 is 2.1 µM (active) in assay [2]; 16.7 µM (active) in assay [3]; 39.2 µM (active) in [5]; 31.4 µM (active) in assay [7]; 6.67 µM (active) in assay [8]; 12.8 µM (active) in [10]. In addition, the result in [13] was inactive.

For the compound `CSc1ccc(Oc2ccc(S(N)(=O)=O)cc2CN(C)C)cc1C`, the half-maximal activity concentration (AC50) in [1] is 0.621 µM (active); in [2], 13.5 µM (active); in [3] it was 6.58 µM (active); in [4], 0.875 µM (active); in assay [14], 25 µM (active); in assay [5], 10.6 µM (active). Also, the AC50 in the assay with Adra2b (gene 24174) was 1.74 µM (active); in assay [11] it was 25 µM (active); in [7], 3.74 µM (active); in assay [10], 1.36 µM (active); in assay [12], 8.08 µM (active).

For the compound `CCCCCCCCCCCCCCOS(=O)(=O)O`, in assay [4], the AC50 was 20.9 µM (active).

With `CCN(CC)CCOc1ccc(C(=C(Cl)c2ccccc2)c2ccccc2)cc1`, the compound was classed as inactive in [15]. Moreover, the AC50 is 11.4 µM (active) in assay [1]; 21 µM (active) in assay [2]; 21 µM (active) in assay [3]; 21 µM (active) in [4]; 16 µM (active) in the assay with Adra2b (gene 24174); 21 µM (active) in assay [11]. Besides, the AC50 in assay [7] and in assay [16] was 21 µM (active) in each case.

For `CC(C)c1cccc(C(C)C)c1`, the compound was called inactive in assay [1].

For the compound `C/C=C/c1ccc(OC)cc1`, the half-maximal activity concentration (AC50) in [14] was 0.28 µM (active).

For `CCCCCCCCCC[N+](C)(C)[O-]`, the call in [14] and in [6] was inactive.

For the compound `NCCOCCOCCN`, the result in assay [17] was inactive.

`Cc1ccc(-c2cc(C(F)(F)F)nn2-c2ccc(S(N)(=O)=O)cc2)cc1`: in the assay with Adra2b (gene 24174), the compound was called inactive.

As to `NC=O`, the result in assay [11] was inactive.

Regarding `CCCCCCC(C=O)=Cc1ccccc1`, the compound was called inactive in assay [8].

(Values after PubChem BioAssay (EPA / NIEHS).)
